16 compounds from PubChem BioAssay (Tox21) can be followed below.

Results filed as inconclusive are left out. Where a call stands in place of a potency, no number is given. Values without a mark were called inactive. The source made the active and inactive calls. The call rests on the fitted dose curve.

Chain of Acetylcholinesterase (Homo sapiens) (P22303 whole entry, looked up): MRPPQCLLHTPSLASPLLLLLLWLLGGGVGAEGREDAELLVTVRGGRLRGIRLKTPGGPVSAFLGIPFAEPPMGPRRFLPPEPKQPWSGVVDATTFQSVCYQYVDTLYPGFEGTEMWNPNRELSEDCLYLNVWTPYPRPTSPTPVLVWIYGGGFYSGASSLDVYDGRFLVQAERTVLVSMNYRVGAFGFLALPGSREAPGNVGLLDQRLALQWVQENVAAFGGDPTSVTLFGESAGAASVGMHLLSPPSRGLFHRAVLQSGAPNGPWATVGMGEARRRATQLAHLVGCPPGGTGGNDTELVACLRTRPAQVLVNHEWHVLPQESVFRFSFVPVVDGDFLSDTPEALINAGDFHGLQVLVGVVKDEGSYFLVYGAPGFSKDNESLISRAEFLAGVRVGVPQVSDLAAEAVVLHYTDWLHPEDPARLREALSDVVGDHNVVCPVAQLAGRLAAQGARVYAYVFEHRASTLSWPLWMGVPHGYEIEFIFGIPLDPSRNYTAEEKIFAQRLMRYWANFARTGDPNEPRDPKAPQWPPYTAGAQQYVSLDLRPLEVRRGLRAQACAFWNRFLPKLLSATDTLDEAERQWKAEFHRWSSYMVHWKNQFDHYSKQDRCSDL

In this assay the target is Acetylcholinesterase (Homo sapiens) (UniProt P22303). Put plainly: Acetylcholinesterase (AChE) small molecule antagonists: colormetric cell-based qHTS assay (AID 1347395). Further: nearly all actives have a fitted effect of over 30% in size. As to conditions: SH-SY5Y cells AChE activity, colorimetric (Ellman); series mostly up to 115 µM. Summed up:
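Cells (SH-SY5Y, 2,000 per well) are seeded and left overnight at 37 C. Compound is added for 30 min, then DTNB and acetylthiocholine for a further 90 min at 37 C before absorbance-based thiocholine detection.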
(In general: In qHTS, concentration-response curves come from the screen itself.)
For `CN(C)C(=O)NC1(c2ccccc2)CCN(CCC[C@]2(c3ccc(Cl)c(Cl)c3)CCCN(C(=O)c3ccccc3)C2)CC1`, the activity, negative = inhibition was -4.11% [at 23.6 µM].

For `COC(=O)[C@@H]1CC2=CC(=O)CC[C@]2(C)[C@@]23O[C@@H]2C[C@@]2(C)[C@@H](CC[C@@]24CCC(=O)O4)[C@H]13`, the Potency result is “inactive”. Take `O=C(/C=C/c1ccccc1)OCCCc1ccccc1`: the Potency result is “inactive”. The same measure, in the same setting: the entry for `NC(=O)c1ccccc1O` is “inactive”; for `C=C[Si](OC(=C)C)(OC(=C)C)OC(=C)C` it is “inactive”. Consider `NC[C@H]1O[C@H](O[C@H]2[C@H](O[C@@H]3O[C@H](CO)[C@@H](O)[C@H]3O)C(O)[C@H](N)C[C@@H]2N)[C@H](N)[C@@H](O)[C@@H]1O` (stereo partly specified), for which the activity, negative = inhibition was -1.41% [at 10.5 µM].

With `Oc1ccc(OCc2ccccc2)cc1`, the Potency entry is “inactive”.

Turning to `Cc1ncc(CSSCc2cnc(C)c(O)c2CO)c(CO)c1O`, the Potency result is “inactive”. On to `CCC(Cc1c(I)cc(I)c(N)c1I)C(=O)O` (stereo unspecified), for which the Potency entry was “inactive”. As for `COc1cc(CNC(=O)CCCC/C=C/C(C)C)ccc1O`, the Potency entry is “inactive”.

As for `O=C(O)c1ccc2cc(C(=O)O)ccc2c1`, the Potency entry is “inactive”. Consider `O=c1cc(O)c(Cl)c[nH]1`, for which the Potency result was “inactive”. As to `CC1(C)O[C@H]2CC(=O)OC[C@]23[C@H]2CC[C@@]4(C)[C@H](c5ccoc5)OC(=O)[C@H]5O[C@]54[C@]2(C)C(=O)C[C@@H]13`, the Potency result was “inactive”. On to `CCCCCCCCCCC(=O)O`, for which the Potency result is “inactive”. As to `Cc1c(Cn2ccnc2)c2ccccc2n1CCC(=O)O`, the Potency entry is “inactive”. With `C/C=C/c1ccc(OC)c(OC)c1`, the Potency entry was “inactive”.
